In all, about 69,000 compounds went through this assay and about 8,600 (12%) showed an effect of 50% or more. This is one part of a sample in which strong results are shown more often than they occur.

This experiment has as its system Plasmodium berghei. Description: Screen against P. berghei liver stage (PbLuc), transformed with Luciferase, at 10uM. The format is functional, HepG2. The following applies: tested at 10 uM.
In the case of `COc1ccnc(CNc2nc(C)nc(C)c2C)c1`, the INHIBITION worked out at -27.6%.

For the compound `CNC(=O)CCc1cc(C2CCCN2C(=O)CO)nc(C)n1` (stereo unspecified), the INHIBITION came to 29.4%. As for `CNS(=O)(=O)c1ccc(CNC(=O)C2CN(C)CCO2)cc1` (stereo unspecified), the figure is 50%; as for `CN(C)c1cc(C(=O)N2CCCCCC2)ccn1`, 5.308%; as for `CC(=O)NC1CCCN(C(=O)NCc2ccc(-n3cccn3)cc2)C1` (stereo unspecified), 0.914%. As for `CN(Cc1nc2ccccc2s1)C1CCCN(c2cccnn2)C1` (stereo unspecified), the figure is 24.7%. As for `NC1CCc2nc(-c3ccncc3)nc(Nc3cccc(F)c3)c2C1` (stereo unspecified), the figure is 90.35%; as for `CCN(CC1CN(Cc2ccccn2)CCO1)c1cccnn1` (stereo unspecified), -32.2%; as for `CCC(Nc1ccc(Oc2cccc(C#N)c2)cc1)C(N)=O` (stereo unspecified), 39.7%. Turning to `Cc1nn(-c2ccccc2)cc1C(=O)N1CCCC(n2ccnc2)C1` (stereo unspecified), the INHIBITION was found to be -3.2%. As for `O=C(COCCOc1ccccc1)N1CCCC(n2ccnc2)C1` (stereo unspecified), the figure is 15.6%; as for `OC1(CNCCSCc2ccccc2)CCCNC1` (stereo unspecified), 55.4%. As for `CCc1ccc(C(=O)N2C[C@@H]3COC[C@@H](C(=O)NC)[C@@H]3C2)cc1`, the figure is 6.83%; as for `Cc1nc(C)n(C2CCCN(C(=O)c3ccccc3C)C2)n1` (stereo unspecified), 31.1%; as for `Cc1cccc(CN2C[C@@H]3OCCN(S(=O)(=O)N(C)C)[C@@H]3C2)n1`, 54.1%. For `Cc1cc(C(=O)N2CCN(Cc3ccco3)C(CCO)C2)cc(=O)[nH]1` (stereo unspecified), the INHIBITION is listed as 52.1%. As for `CC(O)CN1CCC(CNCc2ccc(OC(F)(F)F)cc2)CC1` (stereo unspecified), the figure is 44.7%; as for `O=C(O)c1ccccc1-n1cnc(CN2CCCCCC2)c1`, 14.6%.

Take `Cc1cc(C(=O)NCc2cccs2)c2c(C3CCCN3)noc2n1` (stereo unspecified): the INHIBITION was determined as 29.2%. As for `Cc1nnc(C(NS(=O)(=O)c2cc(C#N)ccc2C)C(C)C)[nH]1` (stereo unspecified), the figure is 49.1%; as for `Clc1ccc(CN2CCc3c(ncn3C3CC3)C2)c2ncccc12`, 66.3%; as for `CC(C)C(=O)N1CCc2c(CN(C)Cc3ccco3)cncc2C1`, -11.2%. The same measure for `N#Cc1ccc(C(=O)O)nc1C=Cc1cccc(F)c1`: -23.2%; for `Cc1nccn1CCCNc1ccc(Cl)c(C#N)n1`: -9.39%. The same measure for `CCS(=O)(=O)N1CCC2(CC1)c1ncc(-c3cccnc3)n1CCN2C`: 24.9%; for `N#Cc1cccc(CS(=O)(=O)NC(Cc2ccccc2)C(N)=O)c1` (stereo unspecified): 58.1%.

For `Cc1nn(C)c2c(NCc3ccncc3)nc(C3CC3)nc12`, the INHIBITION is recorded as -6.91%. As for `O=C(CCCSc1ccc(NC(=O)C2CC2)nn1)NCC1CCCO1` (stereo unspecified), the figure is 34.6%; as for `COc1ccc(CN2CCCN(c3cc(C(N)=O)ccn3)CC2)cc1`, -18.7%. As for `CC(C)Oc1ccc2c(NC(=O)CN(C)C)nn(CC(F)(F)F)c2c1`, the figure is 42.3%; as for `Cn1ccc(C(=O)NC2CCC23CCN(Cc2nccs2)CC3)c1` (stereo unspecified), 38.2%. As for `O=S(=O)(C1CC1)N1CC[C@@H]2[C@@H]1CCN2Cc1cccs1`, the figure is 33%; as for `Cc1ccc(-c2nc(CC(=O)N3CCCC(NC(=O)C(C)C)C3)cs2)o1` (stereo unspecified), 51.7%; as for `CC(=O)c1ccc(N2CCCC(CO)(Cc3ccccc3C)C2)nc1` (stereo unspecified), 75.6%.

With `CCc1n[nH]c(=O)c(C(=O)N2CCOC3(CCCC3)C2)c1CC`, the INHIBITION is listed as 48.2%. As for `CCC[C@H]1CN(S(C)(=O)=O)C[C@@H]1NC(=O)COC(C)C`, the figure is 34.9%. As for `O=C(c1ccoc1)N1CCc2c(COCC3CC3)cncc2C1`, the figure is 64.9%; as for `O=C(NCCOC1CCCCC1)c1ccc(-c2ccco2)[nH]c1=O`, -14.6%.

On to `CC(C)c1noc(-c2cccc(OCC(N)=O)c2)n1`, for which the INHIBITION is given as -110%. The same measure for `CN(C)C(=O)N1CCc2c(CNc3ncccn3)cncc2C1`: 6.38%. As for `COC(=O)CNC(=O)C12CCC(=O)N1c1cc(Cl)ccc1S2` (stereo unspecified), the figure is 15.9%. Take `CCCOCC(=O)N1CCCN(Cc2csc(CC)n2)CC1`: the INHIBITION was determined as 1.75%. Take `CN(CCc1ccccn1)C1CCCN(Cc2noc(C3CC3)n2)C1` (stereo unspecified): the INHIBITION stood at 24.1%. As for `CCCN1CCN(CC(O)c2ccc(OC(F)(F)F)cc2)CC1` (stereo unspecified), the figure is 33.7%. The same measure for `COc1ccccc1C1SCC(=O)Nc2n[nH]cc21` (stereo unspecified): 42.6%. The same measure for `CCN(CC)c1ncc(Cl)c(C(=O)NC2CCC(O)CC2)n1` (stereo unspecified): 60.1%. With `CNc1nc(C(=O)N2CCCC(CO)(CCCOC)C2)cs1` (stereo unspecified), the INHIBITION was found to be 58.6%.

In the case of `CNc1ccnc(N2C[C@@H](C)[C@](O)(C3CC3)C2)n1`, the INHIBITION turned out to be 39.9%.

Consider `COc1cccc([C@H]2CN(C(=O)c3scc4c3CCCC4)C[C@@H]2N)c1`, for which the INHIBITION stood at 60.1%. As for `Cc1nc(NCc2nonc2C)cc(C(C)Cn2nc(C)c(C)c2C)n1` (stereo unspecified), the figure is 43.8%.

With `CCN(Cc1cccc(C)c1)Cc1nc2c(cnn2C)c(=O)[nH]1`, the INHIBITION is 49.1%. The same measure for `CN(C)C(CNC(=O)NCCc1cccc(O)c1)c1ccco1` (stereo unspecified): 41.4%. For the compound `Clc1ccc2nncc(N3CCCCC3)c2c1`, the INHIBITION was determined as -0.991%. As for `O=C(Cc1n[nH]c(-c2cncc(Br)c2)n1)NCc1ccncc1`, the figure is 29.4%; as for `CC(C)Nc1nc(O)cc(C2CC(=O)N(Cc3ccccc3)C2)n1` (stereo unspecified), 18.3%; as for `CCCNCc1cn(C)nc1-c1cccnc1`, 2.74%. As for `CO[C@H]1CN(Cc2ccc(F)cc2)CC[C@@]12CCCO2`, the figure is 25.6%; as for `CNC(=O)N1CCC2(CC1)c1ncc(C)n1CCN2C`, 48.4%. As for `Cc1cc(C(=O)N2CCCC2c2noc(C(C)C)n2)c(C)o1` (stereo unspecified), the INHIBITION amounted to 4.52%.

For the compound `O=C1NCCN(CC2CC2)C12CCN(Cc1ccco1)CC2`, the INHIBITION is listed as 45.5%. Turning to `COc1ccc(C)cc1NS(=O)(=O)c1ccc(CCNC(C)=O)s1`, the INHIBITION was -1.04%. The same measure for `Nc1nc(N)c2c(n1)OC1(CCN(C(=O)CC3CCCCN3)CC1)C2` (stereo unspecified): 26.95%; for `O=C(NC1CC1)C1CCc2nnc(C3CC3)n21` (stereo unspecified): 53.2%; for `CNc1ccnc(N2CC[C@@](O)(C3CCOCC3)[C@H](C)C2)n1`: 59.3%. As for `CC(C)(C)C(=O)N1CCN(CCOc2cccc(C#N)c2)CC1`, the figure is -18%; as for `CC1=Nc2c(c(=O)[nH]n2C2CCOCC2)C(c2cccc(O)c2)S1` (stereo unspecified), 0.29%. The same measure for `CCc1nnc(C(C)N(C)Cc2c(C)nn(-c3ccccc3)c2C)o1` (stereo unspecified): -77.1%; for `Cc1ccc(C2(O)CCN(C(=O)c3ccc(S(N)(=O)=O)cc3)CC2)nc1`: 38%; for `N#Cc1ccc(NC2CCN(c3ncccn3)CC2)cc1Cl`: 28.7%. Take `COC[C@@]12CC[C@@H](N3CCOCC3)C[C@H]1CCN(c1nc(CO)cs1)C2`: the INHIBITION amounted to 15.8%. As for `O=C(O)CCn1ccc(=O)c2ccccc21`, the figure is 35.1%; as for `CCS(=O)(=O)NCc1nc(C)cc(N2CCCC2)n1`, 25.1%. The same measure for `CCN1CCN(C(=O)Cc2ccc(S(=O)(=O)C(F)F)cc2)CC1`: 55.9%; for `COc1ccccc1CC(=O)NS(=O)(=O)c1ccc(C#N)cc1`: 15.6%; for `Cc1cccc(NC(=O)NCC2(N3CCOCC3)CCSC2)c1` (stereo unspecified): 34.5%. For `Cc1nn(C)c(C)c1C1COCCN1C(=O)NC1CC1` (stereo unspecified), the INHIBITION is 17.5%. Turning to `CN(C)S(=O)(=O)CCCN1CCCC1c1noc(C2CC2)n1` (stereo unspecified), the INHIBITION came to -15.5%. As for `CC(C)N1[C@@H](C(=O)NCCN(C)C)C[C@H]2CN(c3ncccn3)C[C@H]21`, the INHIBITION came to 37.8%. As for `COCCN1CCOCC2(CCCN(Cc3cccc(F)c3)C2)C1` (stereo unspecified), the figure is 46.9%; as for `Cc1nc[nH]c1C(=O)NCc1cccnc1N(C)C1CCCCC1`, 26.8%. As for `CCC(CC)NC(=O)c1nc2n(n1)-c1ccccc1S(=O)(=O)N2`, the figure is -9.07%; as for `COc1ccc(Oc2ncccc2C(F)(F)F)cc1CN1CCCC1`, 66.6%. Consider `CCN(C(=O)Cn1cc(NC(=O)C(C)(C)C)cn1)c1ccccc1`, for which the INHIBITION is listed as 7.65%. The same measure for `Cc1ccc(C(CNCc2cccc3c2OCO3)N2CCOCC2)o1` (stereo unspecified): 29.4%; for `CC(C)c1nc(CN(C)Cc2ncccc2C(=O)O)cs1`: 15.7%; for `Cc1nc(CN2CCC3(CCN(c4ncc(F)cn4)C3)C2=O)cs1` (stereo unspecified): -23.7%. As for `Cc1nc(C)c(C(=O)N2CCc3nc4c(C)csc4c(=O)n3CC2)s1`, the figure is 39.7%; as for `O=C(Nc1ccc(-c2ccccc2)cc1)N1C[C@@H]2CNC[C@]2(C(=O)O)C1`, 41.5%.

With `O=C(C1CCOCC1)N1C[C@@H]2CN(Cc3ccsc3)CCO[C@@H]2C1`, the INHIBITION worked out at 22.9%. As for `Cc1nn(C)c(N(C)C)c1CNCc1ccc(C(=O)N(C)C)cc1`, the figure is -19.9%. The same measure for `Cc1ccc2nc(CNCCCN3CCCC3)cc(O)c2c1`: 41.5%; for `CC(C)(C)OC(=O)NC(C)(C(N)=O)c1cccc(Cl)c1` (stereo unspecified): 65.6%; for `COc1cccc(CNCc2c(C)nn(C)c2N(C)C)c1`: 38.95%. As for `CCCS(=O)(=O)N1CCCC(CCC(=O)N(C)CCc2ccccn2)C1` (stereo unspecified), the figure is 27.6%; as for `Cc1ccc(CN2CCNC(C(=O)NC3CC3)C2)cc1C` (stereo unspecified), -2.25%; as for `Cc1nc(CC(=O)NCCNc2nccc(C(F)(F)F)n2)cs1`, 22.6%.

For `CCC(NC(=O)C1CCN(S(C)(=O)=O)CC1)c1ccc(C)c(C)c1` (stereo unspecified), the INHIBITION turned out to be 58.5%. As for `COCCN1C(=O)CCC12CCC(NCc1nccs1)CC2` (stereo unspecified), the figure is 10.5%; as for `COCCNC(=O)c1ccc2c(=O)n3c(nc2c1)CCCC3`, 54.9%; as for `Nc1cnn(CC(=O)N2CCCCC2)c1`, 34%. As for `CS(=O)(=O)NC(c1ccccc1)c1ccc2c(c1)CCCO2` (stereo unspecified), the figure is -9.98%; as for `CC(=O)N1[C@@H](C(=O)NCC2CC2)C[C@@H]2CN(Cc3ccco3)C[C@@H]21`, 11.6%. The same measure for `Cn1cc(CN2CCC3(CCCN(Cc4ccccn4)C3)CC2)cn1`: -3.19%. With `CC(C)CCn1c(=O)[nH]c2cn(-c3ccc(F)cc3)c(=O)n21`, the INHIBITION is reported as -15%.

With `CNC1CCC2(CC1)CNC(=O)c1cc(C)ccc1O2` (stereo unspecified), the INHIBITION is on record as -16.5%. The same measure for `O=c1oc(-c2cccs2)nn1CC(O)c1ccccc1F` (stereo unspecified): 35.4%. The same measure for `FC(F)(F)c1cc(-c2cccs2)nc(N2CCN3CCCC3C2)n1` (stereo unspecified): 25.3%; for `Cc1cc(=O)n(CCNC(=O)c2ccccc2Cl)cn1`: -62.1%; for `NCc1cc(NCC(c2ccccn2)N2CCOCC2)ncn1` (stereo unspecified): 60.1%. As for `CSCC(=O)N1CCN(CC(O)C(C)(C)C)CC1` (stereo unspecified), the figure is 60.9%; as for `CCS(=O)(=O)N1C[C@@H](C(=O)NC(C)C)[C@@]2(Cc3ccccc3C(=O)N2)C1`, -8.31%.

The values above are taken from ChEMBL document CHEMBL4513216, “Probing the Open Global Health Chemical Diversity Library for Multistage-Active Starting Points for Next-Generation Antimalarials” (ACS Infect Dis, 2020).
